The values below come from PubChem BioAssay (NCATS).

Each structure is given as a SMILES string. Results filed as inconclusive are left out. Activity calls are given as the source filed them. Calls come from the whole dose curve; as a rule, active = well fitted curve in the direction sought with a large enough effect in the signal ratio; inconclusive = small, poorly fitted or top-dose-only effect, or effect the other way, or a change in a side signal; inactive = no such curve, though single readings can be large or run the other way; the % refers to the signal ratio.

The experiment in a line: qHTS Assay for Modulators of Human Peripheral Myelin Protein 22 (PMP22) Expression/Activity (AID 1967). To be noted: Cell-based PMP22 reporter, dual-color luciferase ratio, 0% = compound-free control cells, mouse Pmp22 promoter in mouse Schwann cells; series mostly up to 115 µM. From the text:
Charcot-Marie-Tooth-Association [CMTA]
NIH Chemical Genomics Center [NCGC]
Charcot-Marie-Tooth (CMT) disease was first characterized by Jean-Martin Charcot and Pierre Marie in France and, independently, by Howard Henry Tooth in England in 1886. CMT is one of the most common inherited neurological diseases, affecting about 125,000 Americans. […] The most common cause of CMT is known as CMT1A, and is caused by a duplication of the PMP22 gene, leading to over-expression of this protein. PMP22 is a glycosylated intrinsic membrane protein accounting for 2-5% of the myelin protein content and over-expression leads to demyelination and subsequently axonal loss.
A cell-based assay for PMP22 expression modulation was developed by Drs. Ned Mantei and Ueli Suter on behalf of the CMTA. This assay employs a mouse Schwann cell line, MSC80 (Boutry et al., 1992), that was engineered to have the mouse Pmp22 promoter driving expression of a green light-emitting click beetle luciferase (CBG68; Chroma-Gl developed by Promega Corp). A red light-emitting click beetle luciferase (CBR; developed by Promega Corp: CBG68 and CBR differ by only a few amino acids within the D-luciferin binding pocket) under control of the EF-alpha promoter is also stably expressed in the same cells for use as an internal control for nonspecific promoter- or reporter-based effects.
NCGC Assay Protocol Summary:
Cells were seeded in white solid 1536-well plates at between 500-750 cells/4uL in DMEM medium containing 10% FBS, w/o phenol red. After overnight incubation at 37 degree Celsius/5% C02, 23 nL of compounds or DMSO were delivered to each well using a pin tool, followed by 24h-incubation at 37 degree Celsius/5% C02. Then 4 uL Chroma-Glo luminescent substrate mix (Promega) was added to each well. Luminescence was measured on a ViewLux plate reader (Perkin Elmer) using a 540/25 nm filter for green luminescence and a 618/8 nm filter for red luminescence. The green and red luminescent signals were corrected for red and green luminescence filter overlap using filter calibration constants (determined using control cell lines expressing either the green or red CBLuc reporters using the procedures given in Davis et al., 2007). The %Activity was determined from the ratio of corrected green/red luminescent values. Green luminescent and ratio %Activity was determined by normalizing to the signal between of untreated cells (0% Activity)
Keywords: luminescence, PMP22, CMT1A, NCGC, CMTA, qHTS
Concentration-response curves were fitted to the signals arising from the green luminescence (PMP22 promoter driven expression) and the red luminescence (control promoter) as well as the calculated ratio. The concentration-effect curves were then classified based on curve quality (r2), response magnitude and degree of measured activity.
Regarding `C1CCc2nnnn2CC1`, the outcome was inactive.
For `CN1C2CCC1CC(OC(=O)c1c[nH]c3ccccc13)C2` (stereo unspecified), the outcome was inactive.
As for `CCC(NC(C)C)C(O)c1ccc(O)c(O)c1` (stereo unspecified), the outcome was inactive.
Under `Nc1cc(Cl)c(NC2=NCCN2)c(Cl)c1` stands “inactive”; under `O=C(O)c1cc2cc(Cc3cccnc3)ccc2o1`, “inactive”; under `C[C@@H]1C(=O)NC2=Nc3cccc(Cl)c3CN21`, “inactive”.
For the compound `O=C1CCC(c2ccc(-n3ccnc3)cc2)=NN1`, the result was inactive.
Under `CC1(C)CCC(NC(=O)[C@@H](N)CCC(=O)O)CC1` stands “inactive”; under `N[C@@H](Cc1cnc[nH]1)C(=O)O`, “inactive”.
Regarding `CCCn1c(=O)[nH]c(=O)c2[nH]cnc21`, the outcome was inactive.
The value for `CC(CCc1ccccc1)NCC(O)c1ccc(O)c(C(N)=O)c1` (stereo unspecified) was “inactive”.
